# Assay outcomes: PubChem BioAssay, National Center for Advancing Translational Sciences (NCATS)
# Sampled rows, rich in hits. Any-hit rate of the full collection: about 18%.
# TDP1 inh = qHTS Assay for Inhibitors of Tyrosyl-DNA Phosphodiesterase (TDP1) | recombinant TDP1, AlphaScreen DNA substrate cleavage | AID 485290, 2010 | Tyrosyl-DNA phosphodiesterase 1 (Homo sapiens), Q9NUW8 | hit rate 0.28% among 350,000 | Potency, µM (series often up to 130 µM), for the others: top-dose activity change, negative = inhibition, actives largely listed as inhibitors; note: nearly all actives have a fitted effect of over 40% in size
#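 E. coli-derived human Tdp1, 1 nM final. Cpd preinc 15 min RT; substrate 15 nM final, 5 min RT; AS bead mix 10 ug/ml final, 10 min RT. Signal loss = tyrosine-FITC cleavage. No-enzyme wells = max signal.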
# TDP1 cell noCPT = qHTS for Inhibitors of human tyrosyl-DNA phosphodiesterase 1 (TDP1): qHTS in cells in absence of CPT; DT40 Tdp1-/- hTDP1 cells, no CPT, ATP luminescence, 48 h; Potency, µM (top dose mostly 46.2 µM), for the others: at the top dose activity change, negative = growth inhibition, hits mostly inhibitors; hit rate 15% among 420,000; AID 686978, 2013; note: nearly all actives have a fitted effect of over 55% in size
#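 Growth of hTDP1-complemented DT40 Tdp1-knockout cells is measured by ATP luminescence after at least 48 hr compound exposure at 37 °C, with DMSO substituting for the 20 nM CPT used in the parallel screen.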
# PLK1 PBD block = qHTS for Inhibitors of PLK1-PDB (polo-like kinase 1 - polo-box domain): Primary Screen | Serine/threonine-protein kinase PLK1 (Homo sapiens), P53350 | Plk1 PBD binding of FITC phosphopeptide, fluorescence polarization | Potency, µM, for the others: max response, negative = inhibition, usual class: inhibitors | hit rate 2.8% among 360,000 | AID 720504, 2013; note: series mostly up to about 57 µM; nearly all actives have a fitted effect of over 65% in size
# Target sequence (P53350 whole entry, looked up, the tested form may be a part): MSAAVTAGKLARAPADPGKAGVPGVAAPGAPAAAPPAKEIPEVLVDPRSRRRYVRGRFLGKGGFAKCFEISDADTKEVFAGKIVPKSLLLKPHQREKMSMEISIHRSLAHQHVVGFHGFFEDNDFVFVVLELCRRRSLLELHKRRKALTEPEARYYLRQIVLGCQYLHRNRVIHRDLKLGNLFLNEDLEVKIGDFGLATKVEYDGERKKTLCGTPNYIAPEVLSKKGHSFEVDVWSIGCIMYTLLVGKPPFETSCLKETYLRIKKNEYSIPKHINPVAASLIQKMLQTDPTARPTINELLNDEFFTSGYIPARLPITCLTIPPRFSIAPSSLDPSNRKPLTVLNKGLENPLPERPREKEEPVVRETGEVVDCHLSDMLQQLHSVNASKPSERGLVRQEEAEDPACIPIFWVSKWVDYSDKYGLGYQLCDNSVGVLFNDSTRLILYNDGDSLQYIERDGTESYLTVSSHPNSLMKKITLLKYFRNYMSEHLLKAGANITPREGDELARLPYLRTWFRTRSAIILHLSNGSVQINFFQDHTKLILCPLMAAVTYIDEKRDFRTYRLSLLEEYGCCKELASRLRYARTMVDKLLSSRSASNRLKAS
# GCN5L2 inh = qHTS Assay for Inhibitors of GCN5L2; Histone acetyltransferase KAT2A (Homo sapiens), Q92830; GCN5L2 HAT assay, ThioGlo1 CoA-SH fluorescence; Potency, µM (series often up to 58.9 µM), inactives show at the top dose activity change, negative = inhibition, hits mostly inhibitors; hit rate 0.21% among 390,000
#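 Compounds, pin-transferred from DMSO stocks, meet 20nM GCN5L2 for 15 min before the reaction begins with H3(1-25) peptide (75uM) and acetyl-CoA (70uM). Thiol-reactive ThioGlo1 reports CoA release over 20 min at room temperature.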
# TDP1 cell CPT = qHTS for Inhibitors of human tyrosyl-DNA phosphodiesterase 1 (TDP1): qHTS in cells in presence of CPT. Potency, µM (titrated, usually from 46.2 µM), inactives show at the top dose activity change, negative = growth inhibition, usual class: inhibitors. hit rate 12% among 420,000. chicken DT40 Tdp1-/-;hTDP1 cells + 20 nM CPT, ATP luminescence, 48 h; note: nearly all actives have a fitted effect of over 55% in size
#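 Chicken DT40 Tdp1-/- cells stably complemented with human TDP1 were seeded at 400 cells/well in medium containing 20 nM camptothecin, exposed to pin-transferred compounds, and grown at 37 °C for at least 48 hr. Viability was read as ATP luminescence.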
# VDR inhibitor = Inhibitors of the vitamin D receptor (VDR): qHTS. Vitamin D3 receptor (Homo sapiens), P11473. VDR-SRC2-3 peptide fluorescence polarization, 2 h. Potency, µM, for inactives: max response, negative = inhibition, most hits filed as inhibitors. hit rate 0.93% among 400,000. AID 504847, 2011
#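 Measured by FP: displacement of SRC2-3 coactivator peptide from VDR by library compounds, following a two-hour ambient incubation.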
# An asterisk follows results filed as active; ? = inconclusive; nt = not tested or not shown; [ ] = another dose, or the depositor's remark. Calls come from the whole dose curve; as a rule, active = well fitted curve in the direction sought with a large enough effect; inconclusive = small, poorly fitted or top-dose-only effect, or another doubt; inactive = no such curve, though single readings can be large; an effect the other way counts as inactive or inconclusive. % is set by controls: 0 for no effect and ±100 for the full control effect; potency is the fitted concentration of half-maximal effect.
SMILES,TDP1 inh,TDP1 cell noCPT,PLK1 PBD block,GCN5L2 inh,TDP1 cell CPT,VDR inhibitor
Cc1cccc(C)c1NC(=S)N(c1ccccc1)C(C)C,5%,16%,30µM*,24%,1%,7%
Cc1cc(N2CCC(C)CC2)nc2ccc(NC(=O)CCC(=O)N3CCN(c4ccccc4F)CC3)cc12,0%,15µM*,nt,-22%,18µM*,-25%
CC1CCN(S(=O)(=O)c2ccc(NC(=O)CN3CCCC(C)C3)cc2)CC1 (stereo unspecified),6%,?,-3%,-3%,?,9%
COc1ccccc1Nc1cc(C(=O)NCc2cccnc2)c2ccccc2n1,nt,?,-5%,-2%,1%,12%
COC(=O)c1cccc(/C=N/NC(N)=S)c1O,0%,0.26µM*,-13%,2%,0.18µM*,-11%
c1ccc(CN2C3=NCCN3c3ccccc32)cc1,0%,-9%,-5%,-4%,4%,1%
CC(C)c1nn2c(=O)cc(COC(=O)c3ccc(NC(=O)C4CCCCC4)cc3)nc2s1,-4%,21µM*,nt,5%,?,5%
O=C(Cc1ccccc1)Nc1cccc(C(=O)O)c1O,6%,?,-18%,0%,7%,-7%
CC1CC(C)CN(C(=O)c2ccc(S(=O)(=O)N3CCCC3)cc2)C1 (stereo unspecified),2%,-26%,4%,0%,-23%,-8%
COc1ccc(NC(=O)c2cc(C)cc(C)c2)cc1S(=O)(=O)N1CCCCC1,0%,-20%,3%,-13%,-18%,-2%
COc1ccc(-c2nc3ccccc3c(=O)n2CCOc2ccc(C)cc2C)cc1,2%,-24%,4%,-19%,-10%,-4%
CCN(CC)C1=CC(=O)OC12CCCCC2,-10%,?,11µM*,20µM*,?,1%
CCC(Oc1ccc(F)cc1)C(=O)Nc1nc(-c2ccc(F)cc2)ns1 (stereo unspecified),0%,10µM*,nt,-11%,18µM*,18%
O=C(Nc1ccc(Br)cc1)N1CCCCC1,-1%,-22%,-3%,-5%,-21%,-9%
Cn1cccc1/C=C1/SC(=S)N(CC(=O)O)C1=O,-8%,-10%,39%,-9%,0%,-6%
NC(CO)c1csc(NC(=O)Nc2cccc(Cl)c2)n1 (stereo unspecified),nt,-14%,-8%,nt,-7%,nt
CCOC(=O)c1ccc(NC(=O)C2=C(C)C(=O)OC23CCN(C(C)C)CC3)cc1,0%,2%,nt,4%,?,-5%
Fc1ccccc1-c1nnc2ccc3ccccc3n12,nt,?,-18%,-4%,2%,-10%
CCc1cccc(CC)c1NC(=O)CSc1nc2ccc(N3C(=O)C4C5C=CC(C5)C4C3=O)cc2s1 (stereo unspecified),-5%,18µM*,-16%,-24%,21µM*,1%
COc1cc(-c2c(NC(=O)c3ccco3)oc3ccccc3c2=O)cc(OC)c1OC,4%,22%,-5%,-8%,5%,-10%
COc1ccc(/C=C/C(=O)NCCCN2CCOCC2)cc1,nt,-6%,2%,-15%,10%,-2%
CC(C)c1csc(CN2CCC(CO)(Cc3cccc(F)c3)CC2)n1,5%,23µM*,-7%,-2%,?,-9%
Cc1nc2cc(-c3ccc(Cl)cc3)nn2c(NCCN(C)C)c1C,-2%,7.3µM*,-9%,-6%,7.3µM*,26%
CCCCCCCCCCCCCCCC(=O)OC(CC(=O)O)C[N+](C)(C)C (stereo unspecified),10%[56.1 µM],?,-20%,-4%,5.8µM*,-9%
O=C(NCCCn1ccnc1)c1cc(-c2cccs2)on1,8%,4.6µM*,-4%,2.2µM*,4.6µM*,-6%
SMILES,TDP1 inh,TDP1 cell noCPT,PLK1 PBD block,GCN5L2 inh,TDP1 cell CPT,VDR inhibitor
O=C(N/N=C/c1cc(Cl)ccc1O)C(=O)Nc1ccccc1OC(F)(F)C(F)F,8%,1.8µM*,-2%,-2%,2.1µM*,-4%
CCN1CCCc2cc(CN(CCN3CCOCC3)C(=S)Nc3cccc(OC)c3)ccc21,11%,21µM*,-5%,-11%,?,-7%
CCCNC(=O)Cc1c(C)n(C(=O)c2ccc(Cl)cc2)c2ccc(OC)cc12,3%,?,-7%,-6%,21µM*,2%
CC(=O)Nc1nc2nc(-c3ccccc3)cc(-c3ccccc3)n2n1,10%,?,-2%,15%,?,-4%
O=C(Nc1nn(Cc2ccc(Cl)cc2)cc1Br)c1ccc(COc2ccccc2Cl)o1,3%,26µM*,-9%,-4%,26µM*,7%
Cc1ccc(CC(=O)NC(C)CCc2ccccc2)cc1 (stereo unspecified),-1%,?,-1%,-11%,3%,16%
COc1ccc(C2NC(=S)N3C(c4ccc(OC)c(OC)c4)NC(=S)N23)cc1OC (stereo unspecified),nt,0.0094µM*,nt,nt,0.006µM*,nt
Cc1ccccc1C(=O)Nc1ccc2c(C#N)c3nc4ccccc4nc3n2c1,11%,21µM*,-16%,-13%,21µM*,-4%
O=C(Nc1ccccc1)N(CCCN1CCOCC1)Cc1cc2cc3c(cc2[nH]c1=O)OCCO3,2%,10µM*,1%,2%,?,-3%
COc1ccc(N2CCN(C(=O)c3nn(-c4ccc(C)cc4)c(=O)n(C)c3=O)CC2)cc1,3%,?,nt,-3%,?,11%
CC(C)C1COc2cc3oc(=O)ccc3cc2O1 (stereo unspecified),-7%[56.1 µM],-10%,nt,-11%,-8%,7%
O=C(CCCCCl)Nc1c2c(nc3ccccc13)CCC2,nt,-1%,-1%,-13%,-26%,3%
CCC(=O)Nc1ccc(NC(=O)CSc2nc3cc4c(cc3cc2C)CCC4)cc1,7%,?,-2%,-10%,?,-3%
Clc1ccc(/C=N/Nc2ncnc3ccccc23)cc1Cl,8%,21µM*,-7%,15%,21µM*,6%
O=C(c1cnccn1)N1CCC2(CCCN(c3ccccn3)C2)CC1,nt,-5%,nt,1%,-6%,-6%
CC1=C(C(=O)Nc2ccccc2)C(c2ccncc2)n2nc(SCc3ccccc3)nc2N1 (stereo unspecified),3%,-13%,nt,-6%,-9%,-10%
COc1cccc(C(C)(O)c2nc(-c3cccc(C(=O)O)c3)cs2)c1 (stereo unspecified),nt,4%,-6%,nt,-22%,nt
